Bioassay records deposited in PubChem by several laboratories.
Sampled rows, rich in hits. Any-hit rate of the full collection: about 1.4%.
PriA SSB inh: blocks PriA binding to SSB C-terminal tail; AlphaScreen SSBct-PriA binding, biotinylated peptide; inhibition, % at 33 µM; actives 0.6% (n = 430,000); AID 1272365; in the data active = inhibition mostly above about 37%, no sharp cut-off; inactive = mostly below about 20%
Sa RN4220 lethal: S. aureus RN4220 growth inhibition; inhibition, % (concentration not given with the values); AID 1259311; actives 0.33% (n = 330,000); OD600, 16 h; in the data active = inhibition above about 85%
Sa ugtP lethal: compounds lethal to S. aureus RN4220 ugtP deletion mutant | actives 0.54% (n = 330,000) | OD600 growth, 16 h | AID 1259309 | growth inhibition, % (test concentration not listed); in the data active = growth inhibition above about 68%
Mtb hypoxia inh: reduces hypoxia-regulated biosensor signal in M. tuberculosis; M. tuberculosis hypoxia-regulated fluorescent reporter, fluorescence; fluorescence inhibition, % (test concentration not listed); actives 0.1% (n = 300,000); AID 1159583; in the data active = fluorescence inhibition mostly above about 23%, no sharp cut-off; inactive = mostly below about 17%
CCHF vOTU inh-1: blocks the CCHF virus ovarian tumor domain protease; CCHFV vOTU protease, Pep-AMC fluorescence; inhibition, % at 11.5 µM; actives 0.55% (n = 370,000)
CCHF vOTU inh-2: CCHFV vOTU protease inhibition, confirmation; shares compounds with CCHF vOTU inh-1; Recombinant CCHFV vOTU, Pep-AMC fluorescence; inhibition, % at 11.5 µM; actives 17% (n = 1,900); AID 686976
Numbers stand for hits; i = inactive; nt = no result given. Rule as the data show it, unless noted: active = inhibition above about 30%; inactive = the rest.

SMILES	PriA SSB inh	Sa RN4220 lethal	Sa ugtP lethal	Mtb hypoxia inh	CCHF vOTU inh-1	CCHF vOTU inh-2
Cc1ccc(N=Cc2ccc(-c3ccc(C)cc3)o2)cc1	i	nt	nt	nt	nt	nt
CCN(CC)c1ccc(/C=N/NC(=O)c2c(Cl)cnn2C)c(O)c1	nt	nt	nt	nt	36	i
CN1CCN(C(=O)C2=CC(C(C)(C)C)CC(OCCCCO)O2)CC1 (centres undefined)	nt	i	i	i	nt	nt
O=C(Nc1nc(-c2ccccc2)cs1)c1ccccc1NS(=O)(=O)c1ccc(F)cc1	i	93	95	i	38	i
CC1(Cc2ccc(C(F)(F)F)o2)C(=O)Nc2cc(-c3ccc(F)cc3F)ccc21 (centres undefined)	nt	nt	nt	nt	39	i
CC1(C)OC(=O)C(=NNc2ccccc2[N+](=O)[O-])C(=O)O1	i	i	i	i	30	i
Nc1cc(-c2ccccn2)[nH]n1	i	nt	nt	nt	nt	nt
COc1ccc(-n2nnnc2CNC(=O)Nc2cccs2)cc1	i	nt	nt	nt	nt	nt
CCN(CCO)c1ccc(N=Cc2c(O)n(C)c(=S)[nH]c2=O)cc1	i	i	i	i	32	i
COc1ccc2c(c1)NP(=S)(c1ccccc1)N2C (centres undefined)	i	i	i	i	38	i
COc1cc(OC)c(OC)cc1/C=N/N(C)c1ccccc1	nt	nt	nt	nt	i	nt
O=C(c1cc(-n2cccc2)ccn1)N1CCN(C/C=C/c2ccccc2)CC1	i	nt	nt	nt	nt	nt
CC1=NN(c2ccc(Cl)cc2)C(=O)C1	i	i	i	i	41	i
CS(=O)(=O)N(Cc1ccccc1)c1ccc(C(=O)NCC2CCCO2)cc1 (centres undefined)	i	i	i	i	35	i
CS(=O)(=O)NNC(=O)Cn1nnc(-c2cc(C(F)(F)F)cc(C(F)(F)F)c2)n1	i	i	i	i	i	nt
CCc1cc(C)cc(OCCNC(=O)c2ncn[nH]2)c1	i	i	i	i	i	nt
O=C(COc1ccc(Cl)cc1Cl)Nc1nc2c(s1)CCc1ccccc1-2	i	nt	nt	nt	nt	nt
CC(=O)N1CCn2c3c(c4cc(C)ccc42)CCCC31 (centres undefined)	i	i	i	i	i	nt
CC(C)(C)OC(=O)N1CCC[C@H]1C(=O)NN=Cc1cccc2cccnc12	nt	i	i	i	nt	nt
S=c1[nH]nc(-c2ccco2)n1N=Cc1ccccc1Cl	i	i	i	i	nt	nt
O=C1SCCN1N=Cc1ccc([N+](=O)[O-])o1	i	i	i	i	32	i
COc1ccc([C@H]2CC(=O)C=C(/C=C/c3ccccc3)C2)cc1OC	i	nt	nt	nt	30	i
CN(C)CCCNc1cc(O)c2ncccc2c1	48	i	i	i	92	94
O=C(NCc1ccco1)c1nc2c(nnn2Cc2cccc(Cl)c2)c(=O)[nH]1	i	i	i	i	i	nt
CC1=C(C(=O)N(C)C)CC(CC(=O)NCc2cccc3ccccc23)C(=O)N1CCCN1CCCC1=O (centres undefined)	nt	nt	nt	nt	36	i
SMILES	PriA SSB inh	Sa RN4220 lethal	Sa ugtP lethal	Mtb hypoxia inh	CCHF vOTU inh-1	CCHF vOTU inh-2
CCOC(=O)C1CCN(Cc2oc(CO)cc(=O)c2O)CC1	i	i	i	i	41	i
FC(F)Oc1ccc(NC(=S)NCc2ccccc2)cc1	i	i	i	i	i	nt
COc1ccc2sc(Nc3nnc(-c4ccc5c(c4)OCCO5)o3)nc2c1	i	nt	nt	nt	nt	nt
c1ccc(-c2nnc3sc(-c4ccco4)nn23)nc1	i	nt	nt	nt	nt	nt
CCc1nnc(N/N=C/c2ccccc2F)n1N	nt	nt	nt	nt	77	i
COc1cc(NS(=O)(=O)c2ccc(Nc3nc(-c4ccccc4)cs3)cc2)nc(OC)n1	i	i	i	i	36	i
O=S1(=O)NN=C(c2ccccc2)c2ccccc21	i	nt	nt	nt	nt	nt
CCC1Sc2ccc(S(=O)(=O)CCC(=O)Nc3ccc(OC(F)(F)F)cc3)cc2NC1=O (centres undefined)	i	i	i	i	39	i
N#C/C(=C/c1ccccc1)C(=O)NCc1ccccc1	i	i	i	i	i	nt
O=C(c1ccc2c(c1)OCO2)[C@@H]1[C@@H]2C(=O)N(C3CCCCC3)C(=O)[C@@H]2C2c3ccccc3C=CN21 (some centres undefined)	i	i	i	i	i	nt
CN1C(=O)CC(N2CCC(C(N)=O)(N3CCCCC3)CC2)C1=O (centres undefined)	i	i	i	i	i	nt
Clc1ccccc1N=Nc1ccccn1	i	nt	nt	nt	84	i
Cc1c(C(=O)O)c(=O)n(-c2ccccc2)n1-c1ccccc1	i	i	i	i	i	nt
